# Measured values reported in PubChem BioAssay (NCI).
# Compounds without any hit were thinned out: in the full panel of roughly 83,000, 20% have a hit.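 Method: cells in 96-well plates; compound added at one concentration; 48 h incubation; percent growth measured; values under 10 scored active.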 Unmarked numbers belong to inactive results. The source made the active and inactive calls.
# System: SNB-75 CNS
# Assay: NCI-60 one-dose screen, 48 h (100 = growth as untreated, 0 = no growth, -100 = all killed)
# Details: 10 µM unless noted
row,SMILES,growth
1,COc1cc(OC)c(NC(=O)c2cc3ccccc3cc2O)cc1Cl,86.9%
2,Cc1cn(-c2cc(NC(=O)c3cccc(C#Cc4cccc5[nH]nc(N)c45)c3)cc(C(F)(F)F)c2)cn1,48.1%
3,CCOC(=O)C/C(=N\Nc1cc(=O)[nH]c2ccc(Br)cc12)C(=O)OCC,88.2%
4,CS(=O)(=O)Nc1cc(-c2ccc3ncnc(Nc4ccc5c(cnn5Cc5ccc(F)cc5)c4)c3c2)cnc1Cl,-10.1% (active)
5,CCCCNC(=O)Oc1ccc(/C(=C(/C)Cc2ccc(OC)cc2)c2ccc(OCCN(CC)CC)cc2)cc1,69.1%
6,COc1ccc(-c2nc3c(ncc4ccc(=O)[nH]c43)s2)cc1,102%
7,COc1c(C(=O)Nc2ccc(C)c(Br)c2)ccc2ccccc12,88.4%
8,O=C(Nc1nc2ccccc2s1)c1ccc(F)cc1,96.7%
9,CN(C)c1ccc(C(=O)OCCCCCCl)cc1,78.4%
10,Cn1ccnc1C(=O)/C=C/c1ccc(CC(=O)Nc2cc(C(F)(F)F)cc(C(F)(F)F)c2)cc1,58.3%
11,c1ccc(-c2oc(-c3ccccc3)c(CN3CCCCC3)c2CN2CCCCC2)cc1,55.6%
12,O=C1/C(=C/c2ccccc2Br)COc2ccc(O)cc21,89.3%
13,COc1ccc(/C=C/C(=O)c2cc3c(N)c(C(=O)Nc4cccc5ccccc45)sc3nc2C)cc1,53.6%
14,CC(C)c1ccc(C(=O)Nc2sc3c(c2C(N)=O)CCC(=O)C3)cc1,-88.2% (active)
15,C=C(C)[C@@H]1CC[C@]2(C(=O)N3CCOCC3)CC[C@]3(C)[C@H](CC[C@@H]4[C@@]5(C)C/C(=C/c6ccncc6)C(=O)C(C)(C)[C@@H]5CC[C@]43C)[C@@H]12,78.5%
16,Cc1cn(-c2cc(NC(=O)c3cncc(C#Cc4cnc(N)c5ncccc45)c3)cc(C(F)(F)F)c2)cn1,89.4%
17,Nc1nc2ccccc2c2c1S(=O)(=O)c1ccc(Cl)cc1C2=O,24.5%
18,CCC(=C(c1ccc(OCCN2CCCCC2)cc1)c1ccc(OCCN2CCCCC2)cc1)c1ccc(Cl)cc1,-96.4% (active)
19,O=C1C(Cl)=C(Nc2ccc(S(=O)(=O)N3CCOCC3)cc2)C(=O)c2ccccc21,71.3%
20,COc1ccc(C/C(C)=C(\c2ccc(Cl)cc2)c2ccc(OCCN3CCCCC3)cc2)cc1,89.3%
21,COc1cc2c(cc1OC)C(C)N(S(N)(=O)=O)CC2 (stereo unspecified),87.6%
22,Cc1[nH]c(=O)[nH]c(=O)c1Br,91.6%
23,Clc1cccc(Nc2ncnc3ccc(-c4cnc5[nH]ccc5c4)cc23)c1,84.7%
24,CCCCNC(=O)Oc1ccc(/C(=C(/C)Cc2ccc(OC)cc2)c2ccc(OCCN3CCCC3)cc2)cc1,70%
25,C#CCOC(=O)/C=C/c1cn(-c2ccccc2)nc1-c1ccc(OC)cc1,66.6%
26,COC(=O)[C@]1(C)CCC[C@]2(C)[C@H]3C[C@H]4C(C(C)C)=C[C@]3(CC[C@H]21)[C@@H]1C(=O)CC[C@H](OCCC#N)[C@@H]14,87.6%

# System: SNB-19 CNS
# Assay: as above
# Details: 10 µM unless noted
row,SMILES,growth
1,S=c1sc2c(Cl)nc(-c3cccnc3)nc2n1-c1ccccc1,25.2%
2,C=C(C)[C@@H]1CC[C@]2(CO)CC[C@]3(C)[C@H](CC[C@@H]4[C@@]5(C)CC[C@H](NCO)C(C)(C)[C@@H]5CC[C@]43C)[C@@H]12,42.3%
3,CN(C)Cc1ccc(O)c(C(=O)O)c1,109%
4,CCCn1cc2c(=O)nc3sc(Cc4ccccc4)c(C)n3c2n1,98%
5,CN(/C(N)=N/N=C/c1c2ccccc2cc2ccccc12)C1CCCCC1,71.5%
6,CC(=O)n1nc(C(=O)OC(C)(C)c2ccccc2)c2ccccc21,95.7%
7,CS(=O)(=O)c1ccc(-c2cnn3ccc(-c4cccc(S(=O)(=O)C5CC5)c4)nc23)cc1,67.3%
8,COc1ccc(/C=C(\C#N)n2nnc3ccc(Cl)cc32)cc1,55.2%
9,Oc1c(Br)cc(Br)c2ccc(Cn3cc(-c4ccc(C(F)(F)F)cc4)nn3)nc12,94%
10,Cc1sc2nc(NCCc3c[nH]c4ccc(Cl)cc34)[nH]c(=O)c2c1C,63.8%
11,CCN1C(=S)N(c2ccccc2)C2NC(=S)N(/N=C/C=C/c3ccccc3OC)C21 (stereo unspecified),31.3%
12,CCN(C)S(=O)(=O)Nc1cccc(Nc2ncnc3cc(NC(=O)CCl)ccc23)c1Cl,16.7%
13,Cn1c(I)c(C#CCO[Si](C)(C)C(C)(C)C)c(=O)[nH]c1=O,104%
14,Nc1[nH]n2cc(-c3ccccc3)nc2c1N=Nc1ccc(S(N)(=O)=O)cc1,60.4%
15,COc1cc(OC)c(NC(=O)c2cc3ccccc3cc2O)cc1Cl,51%
16,Cc1cn(-c2cc(NC(=O)c3cccc(C#Cc4cccc5[nH]nc(N)c45)c3)cc(C(F)(F)F)c2)cn1,55.5%
17,CCOC(=O)C/C(=N\Nc1cc(=O)[nH]c2ccc(Br)cc12)C(=O)OCC,99.5%
18,CS(=O)(=O)Nc1cc(-c2ccc3ncnc(Nc4ccc5c(cnn5Cc5ccc(F)cc5)c4)c3c2)cnc1Cl,47%
19,CCCCNC(=O)Oc1ccc(/C(=C(/C)Cc2ccc(OC)cc2)c2ccc(OCCN(CC)CC)cc2)cc1,87.7%
20,COc1ccc(-c2nc3c(ncc4ccc(=O)[nH]c43)s2)cc1,105%

row,SMILES,growth
1,COc1c(C(=O)Nc2ccc(C)c(Br)c2)ccc2ccccc12,95.3%
2,O=C(Nc1nc2ccccc2s1)c1ccc(F)cc1,126%
3,CN(C)c1ccc(C(=O)OCCCCCCl)cc1,95.6%
4,Cn1ccnc1C(=O)/C=C/c1ccc(CC(=O)Nc2cc(C(F)(F)F)cc(C(F)(F)F)c2)cc1,67.1%
5,c1ccc(-c2oc(-c3ccccc3)c(CN3CCCCC3)c2CN2CCCCC2)cc1,44.5%
6,O=C1/C(=C/c2ccccc2Br)COc2ccc(O)cc21,75%
7,COc1ccc(/C=C/C(=O)c2cc3c(N)c(C(=O)Nc4cccc5ccccc45)sc3nc2C)cc1,56.3%
8,CC(C)c1ccc(C(=O)Nc2sc3c(c2C(N)=O)CCC(=O)C3)cc1,13%
9,C=C(C)[C@@H]1CC[C@]2(C(=O)N3CCOCC3)CC[C@]3(C)[C@H](CC[C@@H]4[C@@]5(C)C/C(=C/c6ccncc6)C(=O)C(C)(C)[C@@H]5CC[C@]43C)[C@@H]12,76.9%
10,Cc1cn(-c2cc(NC(=O)c3cncc(C#Cc4cnc(N)c5ncccc45)c3)cc(C(F)(F)F)c2)cn1,106%
11,Nc1nc2ccccc2c2c1S(=O)(=O)c1ccc(Cl)cc1C2=O,48.8%
12,CCC(=C(c1ccc(OCCN2CCCCC2)cc1)c1ccc(OCCN2CCCCC2)cc1)c1ccc(Cl)cc1,-94.5% (active)
13,O=C1C(Cl)=C(Nc2ccc(S(=O)(=O)N3CCOCC3)cc2)C(=O)c2ccccc21,96.9%
14,COc1ccc(C/C(C)=C(\c2ccc(Cl)cc2)c2ccc(OCCN3CCCCC3)cc2)cc1,93.5%
15,COc1cc2c(cc1OC)C(C)N(S(N)(=O)=O)CC2 (stereo unspecified),97.6%
16,Cc1[nH]c(=O)[nH]c(=O)c1Br,98%
17,Clc1cccc(Nc2ncnc3ccc(-c4cnc5[nH]ccc5c4)cc23)c1,82.3%
18,CCCCNC(=O)Oc1ccc(/C(=C(/C)Cc2ccc(OC)cc2)c2ccc(OCCN3CCCC3)cc2)cc1,79.3%
19,C#CCOC(=O)/C=C/c1cn(-c2ccccc2)nc1-c1ccc(OC)cc1,99.5%
20,COC(=O)[C@]1(C)CCC[C@]2(C)[C@H]3C[C@H]4C(C(C)C)=C[C@]3(CC[C@H]21)[C@@H]1C(=O)CC[C@H](OCCC#N)[C@@H]14,89.6%
